# Reference: PubChem BioAssay (EPA / NIEHS)
# Inconclusive results are not listed. A structure can be active in one record and inactive in another. Active and inactive are the calls of the source. The calls were made as follows: active = hit-call score of the fitted dose curve at least 0.9, where 1 is the maximum; inconclusive = response in the unintended direction; inactive = score below 0.9.
# Target: human Retinoic Acid Receptor gamma (RARg), RARG (gene 5916) (UniProt P13631)
# Test: ATG_RARg_TRANS: Attagene TRANS-FACTORIAL HepG2 Assay for human Retinoic Acid Receptor gamma (RARg) (AID 2283009);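 as to AC50: AC50 is for reporter induction above DMSO meaning RARg activation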
# Procedure: ATG_TRANS is a cell-based, multiplexed-readout assay that uses HepG2, a human liver cell line, with measurements taken at 24 hours after chemical dosing in a 24-well plate.ATG_RARg_TRANS is one of 30 assay component(s) measured or calculated from the ATG_TRANS assay. It is designed to make measurements of mRNA induction, a form of inducible reporter, as detected with fluorescence intensity signals by Reverse transcription polymerase chain reaction (RT-PCR) and Capillary electrophoresis technology.Data from the assay component ATG_RARg_TRANS was analyzed into 1 assay endpoint. This assay endpoint, ATG_RARg_TRANS, was analyzed in the positive analysis fitting direction relative to DMSO as the negative control and baseline of activity. Using a type of inducible reporter, measures of mRNA for gain-of-signal activity can be used to understand the reporter gene at the transcription factor-level as they relate to the gene RARG. Furthermore, this assay endpoint can be referred to as a primary readout, because this assay has produced multiple assay endpoints where this one serves a reporter gene function. To generalize the intended target to other relatable targets, this assay endpoint is annotated to the nuclear receptor intended target family, where the subfamily is non-steroidal.
# Human liver HepG2 cells are transiently transfected with multiple reporter transcription units (MRTUs) in 6-well plates using FuGene 6 reagent (Roche; 3 ml FuGene/1 mg DNA). The MRTU constructs are regulated by a cis-regulating element (promoter). […] A major difference between the CIS and TRANS system is that in CIS activities of endogenous TFs are measured, whereas the TRANS assay evaluates changes in activities of exogenous, chimeric NR-Gal4 proteins. […] At the end of 24 hour incubation, total RNA was isolated using TriZol reagent (Invitrogen). The isolated RNA is then reverse-transcribed using oligo(dT) primer and Mo-MLV reverse transcriptase (Invitrogen) with DNAse I (Ambion) treatment for 30 min. The one-tenth of the produced cDNA was amplified by PCR using Taq DNA polymerase (Invitrogen) and two reporter sequence-specific primers. The PCR products were fluorescently labeled by primer extension with 6-arboxyfluorescein (6-FAM) 5'-labeled reporter sequence-specific primer (2 min at 95 C, 20 s at 68 C and 10 min at 72 C) and these products were digested with 5U of HpaI (New England Biolabs) for 2h at 37 C. […] The raw capillary electrophoresis data was processed using Attagraph software (Attagene).
# human Retinoic Acid Receptor gamma (RARg), RARG (gene 5916), sequence (P13631 whole entry, looked up): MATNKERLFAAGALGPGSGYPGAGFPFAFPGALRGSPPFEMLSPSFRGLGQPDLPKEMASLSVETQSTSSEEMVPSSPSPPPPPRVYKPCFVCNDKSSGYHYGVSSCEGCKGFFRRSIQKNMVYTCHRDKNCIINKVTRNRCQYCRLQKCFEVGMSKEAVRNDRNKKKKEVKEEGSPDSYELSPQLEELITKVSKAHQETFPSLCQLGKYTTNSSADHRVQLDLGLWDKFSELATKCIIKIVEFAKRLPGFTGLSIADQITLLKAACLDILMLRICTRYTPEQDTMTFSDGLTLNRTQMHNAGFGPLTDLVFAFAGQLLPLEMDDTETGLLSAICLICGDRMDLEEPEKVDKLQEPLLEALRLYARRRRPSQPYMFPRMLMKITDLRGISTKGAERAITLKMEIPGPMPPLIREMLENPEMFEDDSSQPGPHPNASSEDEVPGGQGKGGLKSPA
SMILES,outcome,AC50
Cc1ccccc1CO[C@@H]1C[C@@]2(C(C)C)CC[C@]1(C)O2,inactive,–
ClC1=C(Cl)[C@]2(Cl)[C@@H]3[C@@H]4C[C@@H]([C@H]5O[C@@H]45)[C@@H]3[C@@]1(Cl)C2(Cl)Cl,–,2120 nM (active)
CN(C)CCO,inactive,–
C[C@]12CCC(=O)C=C1CC[C@@H]1[C@@H]2CC[C@@]2(C)[C@H]1CC[C@]2(C)O,inactive,–
Clc1ccc(C(c2ccccc2Cl)C(Cl)(Cl)Cl)cc1 (configuration not stated),inactive,–
Cc1ccccc1O,inactive,–
Cc1cc(O)ccc1Cl,inactive,–
O=C(O)C(F)(F)C(F)(F)C(F)(F)C(F)(F)C(F)(F)C(F)(F)C(F)(F)C(F)(F)F,inactive,–
CCCN(CCC)N=O,inactive,–
CCC(C)c1cc([N+](=O)[O-])cc([N+](=O)[O-])c1O (configuration not stated),inactive,–
O=C(NC(=O)c1c(F)cccc1F)Nc1cc(Cl)c(OC(F)(F)C(F)F)c(Cl)c1,inactive,–
CCCCCCCCCc1ccc(O)cc1,inactive,–
CC(C)(O)C(=O)Nc1ccc([N+](=O)[O-])c(C(F)(F)F)c1,inactive,–
C[C@]12CCC(=O)C=C1CC[C@@H]1[C@@H]2CC[C@]2(C)C(=O)CC[C@@H]12,inactive,–
NS(=O)(=O)C(F)(F)C(F)(F)C(F)(F)C(F)(F)C(F)(F)C(F)(F)C(F)(F)C(F)(F)F,inactive,–
c1cc2ccc3cccc4ccc(c1)c2c34,inactive,–
N#Cc1ccc(N(CC(N)=O)CC(F)(F)F)cc1C(F)(F)F,inactive,–
OCC(O)CO,inactive,–

SMILES,outcome,AC50
ClC1=C(Cl)[C@]2(Cl)[C@@H]3[C@H]4C[C@H]([C@@H]5O[C@H]45)[C@@H]3[C@@]1(Cl)C2(Cl)Cl,–,937 nM (active)
Nc1ccc(-c2ccc(N)cc2)cc1,inactive,–
CC(C)(c1ccccc1)c1ccc(O)cc1,inactive,–
Clc1ccc(Cl)cc1,inactive,–
ClC1=C(Cl)[C@]2(Cl)[C@@H]3[C@@H](Cl)[C@H]4O[C@H]4[C@@H]3C1(Cl)C2(Cl)Cl,inactive,–
CCOC(=O)C(O)(c1ccc(Cl)cc1)c1ccc(Cl)cc1,inactive,–
COc1ccc(O)c(C(C)(C)C)c1,inactive,–
O=C(O)C(F)(F)C(F)(F)C(F)(F)C(F)(F)C(F)(F)C(F)(F)C(F)(F)C(F)(F)C(F)(F)F,inactive,33400 nM (active)
C=CC(N)=O,inactive,–
CO/C=C(/C(=O)OC)c1ccccc1COc1cccc(C(F)(F)F)n1,inactive,–
CCCCCCCCCC[N+](C)(C)CCCCCCCCCC,inactive,–
CC1=C2C[C@H]3[C@@H](CC=C4C[C@@H](O)CC[C@@]43C)[C@@H]2CC[C@]12O[C@@H]1C[C@H](C)CN[C@H]1[C@H]2C,inactive,–
O=S(=O)(O)C(F)(F)C(F)(F)C(F)(F)C(F)(F)F,inactive,–
Cc1cc(-c2ccc(N)c(C)c2)ccc1N,inactive,–
Cc1cccc([N+](=O)[O-])c1,inactive,–
Cc1cc2c3c(c1)C(c1ccccc1)=N[C@@H](NC(=O)c1ccncc1)C(=O)N3CC2,inactive,–
CCC(=O)O[C@H]1CC[C@H]2[C@@H]3CCC4=CC(=O)CC[C@]4(C)[C@H]3CC[C@]12C,inactive,–
Oc1c(Cl)c(Cl)c(Cl)c(Cl)c1Cl,inactive,–
